In PubChem BioAssay (NCATS):
Records with an inconclusive call do not appear. The source made the active and inactive calls. The call rests on the fitted dose curve.

test: Primary qHTS to identify inhibitors of SARS-CoV-2 cell entry (AID 1645846); details: SARS-CoV-2 pseudovirus cell entry assay, luminescence; activity change, negative = inhibition: at 57.1 µM (top of the series) unless noted; further: nearly all actives have a fitted effect of over 45% in size
Outline: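 Using luciferase-reporting pseudoviruses carrying Wuhan-Hu-1 spike, the screen tracks entry into stably ACE2-expressing cells over 48 hr. Activity is expressed relative to spike particles versus particles lacking any fusion protein.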
Potency means the concentration at half of the fitted maximal effect.

| Compound | Potency | activity change, negative = inhibition [%] | outcome |
| --- | --- | --- | --- |
| CNC(=O)c1ccc(Nc2ncc(C(F)(F)F)c(NCc3nccnc3N(C)S(C)(=O)=O)n2)cc1 | 0.891 µM (active) |  |  |
| Fc1cccc(-n2cnc3c(NCc4nc5c(F)c(F)ccc5[nH]4)nc(N4CCOCC4)nc32)c1 |  | -62.7 |  |
| FC(F)(F)c1ccc(/C=C/c2nc(COc3ccc(CCCCn4ccnn4)cc3)co2)cc1 |  | -95.9 |  |
| CONC(=O)Nc1ccc(-c2sc3c(c2CN(C)C)c(=O)n(-c2ccc(OC)nn2)c(=O)n3Cc2c(F)cccc2F)cc1 |  | -24.2 |  |
| N#Cc1ccnc(Nc2cc(C3CCN(C4COC4)CC3)cc(N3CCC(F)(F)C3)n2)c1 | 3.16 µM (active) |  |  |
| CC1=NN(c2ccc(C(=O)O)cc2)C(=O)/C1=C/c1ccc(-c2cc(C)c(C)cc2[N+](=O)[O-])o1 | inactive |  |  |
| Cc1cc(O)cc2c1[C@]1(C)CC[C@H]3C(C)(C)CCC[C@]3(C)[C@H]1C2 |  |  | inactive [at 5.25 µM] |
| Cc1ccc(S(=O)(=O)Cc2nc(-c3ccc(C(=O)NCc4cccnc4)cc3)oc2C)cc1 |  | -96.2 |  |
| CC(C)(O)CS(=O)(=O)Nc1ccc2c(c1)CCN(C(=O)COc1cccnc1)C2 |  | -97.4 |  |
| C=Cc1cc(O)cc2nc(-c3ccc(O)c(F)c3)oc12 |  | -0.0201 |  |
| C=CCN(/C=C1\C(=O)O[C@@H](COC)[C@]2(C)C1=C(O)C(=O)C1=C2[C@@H](OC(C)=O)C[C@]2(C)C(=O)CC[C@H]12)CC=C | inactive |  |  |
| Cc1ccc(NC(=O)[C@H]2CCCN(C(=O)c3c(C)cccc3F)[C@H]2c2ccc(NC3CCCC3)cc2)cc1C(F)(F)F |  | -27.6 |  |
| O=C(O)C[C@H]1CCc2c1[nH]c1ccc(OCc3ccc(C4CCCC4)c(C(F)(F)F)c3)cc21 |  | -95.5 |  |
| COc1cccc(OCCCN)c1-c1cc(Nc2cnc(C#N)cn2)n[nH]1 |  | -33 |  |
| Cc1ccc(S(=O)(=O)Nc2cc(-c3ccc(C#N)s3)ccc2C)cc1 |  | -92 |  |
| CNCc1ccc(C)c(NC(=O)c2ccc(Nc3nc(-c4ccccc4)c4ccccc4n3)cc2)c1 | 14.1 µM (active) |  |  |
| O=C(NO)c1cnc(NC2(c3cccc(F)c3)CCCCC2)nc1 | 28.2 µM (active) |  |  |
| C=CC(=O)Nc1cccc(Nc2nc(Nc3ccc(Oc4ccnc(C(=O)NC)c4)cc3)ncc2F)c1 | 22.4 µM (active) |  |  |

| Compound | Potency | activity change, negative = inhibition [%] | outcome |
| --- | --- | --- | --- |
| CC(=O)NCC(=O)N1[C@@H]2CC[C@H]1c1ccc(Nc3ncc(C(F)(F)F)c(NC4CCC4)n3)cc12 | 3.16 µM (active) |  |  |
| CC(C)NC(=O)COc1cccc(-c2nc(Nc3ccc4[nH]ncc4c3)c3ccccc3n2)c1 |  | -14.8 |  |
| O=C(/C=C/c1cccnc1)NCCCCC1CCN(C(=O)c2ccccc2)CC1 |  | -96.7 |  |
| C[C@@H](Oc1ccc2[nH]nc(/C=C/c3cnn(CCO)c3)c2c1)c1c(Cl)cncc1Cl |  | -97.5 |  |
| COc1cc(N2CCC(O)CC2)ccc1Nc1cc(Nc2ccccc2S(=O)(=O)C(C)C)c2cc[nH]c2n1 |  | -27.7 |  |
| C=CC(=O)N1CC/C(=C\c2ccc(F)c([N+](=O)[O-])c2)C(=O)/C(=C/c2ccc(F)c([N+](=O)[O-])c2)C1 | 0.891 µM (active) |  |  |
| CNC(=O)CCc1cc(-c2ccc(-c3ccc(C(F)(F)F)cc3)cc2)n(-c2ccc(N3CCNCC3)cc2)n1 |  | -95.7 |  |
| CC1(C)C(N(O)C(=O)Nc2ccc(Cl)cc2)N(c2ccc(Cl)cc2)C(=O)N1CC(=O)N/N=C/C=C/c1ccc([N+](=O)[O-])o1 (stereo not given) | 17.8 µM (active) |  |  |
| CC1=C(CO)C(=O)O[C@@H]([C@@H](C)[C@H]2CC[C@H]3[C@@H]4C[C@H]5O[C@]56[C@@H](O)C=CC(=O)[C@]6(C)[C@H]4CC[C@]23C)C1 | 1.26 µM (active) |  |  |
| COc1cccc(-c2cc(F)ccc2C2Cc3nc(N)nc(C)c3C(=O)N2)n1 (stereo not given) |  | -91.7 |  |
| COc1cc2c(Oc3ccc4[nH]c(C)cc4c3F)ccnc2cc1OCC1(N)CC1 | 11.2 µM (active) |  |  |
| Cc1c(CN2CCC(Nc3ncnc4sc(CC(F)(F)F)cc34)CC2)ccc2c1cc(C#N)n2Cc1cn[nH]c1 | 8.91 µM (active) |  |  |
| C[C@H](NC(=O)[C@H]1NCC[C@@H]1O)c1ccc(-c2noc(CCC3CCCC3)n2)cc1 |  | -92.1 |  |
| CC(C)(C)c1[nH]cnc1/C=c1\[nH]c(=O)/c(=C/c2ccccc2)[nH]c1=O |  | -98.3 |  |
| O=c1c(-c2ccc(O)cc2)coc2c([C@@H]3O[C@H](CO)[C@@H](O)[C@H](O)[C@H]3O)c(O)ccc12 |  | -22.1 |  |
| FC(F)(F)c1ccc(CNc2ccc(Cc3c[nH]c4ncccc34)cn2)cc1 | 20 µM (active) |  |  |
| Cc1ccc(NC(=O)NCc2ccc3c(c2)CN(C2CCC(=O)NC2=O)C3=O)cc1Cl (stereo not given) |  | -96.8 |  |
